Source: PubChem (National Center for Advancing Translational Sciences (NCATS))
TDP1 cell noCPT: qHTS for Inhibitors of human tyrosyl-DNA phosphodiesterase 1 (TDP1): qHTS in cells in absence of CPT | DT40 Tdp1-/- hTDP1 cells, no CPT, ATP luminescence, 48 h | Potency, µM (doses to about 46.2 µM), for inactives: top-dose activity change, negative = growth inhibition, usual class: inhibitors | 420,000 compounds, 15% hits; also: potency is read from the fitted curve at half-maximal effect; nearly all actives have a fitted effect of over 55% in size
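Growth kinetics read by CellTiter-Glo luminescence after ≥48 hr at 37 °C. Cells: DT40 Tdp1-/- stably carrying human TDP1, 400 per well, compound exposure in the absence of CPT (DMSO vehicle).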
IL1B secr inh: qHTS for Inhibitors of Inflammasome Signaling: IL-1-beta AlphaLISA Primary Screen; THP-1 LPS/ATP IL-1B secretion, AlphaLISA, 16 h; active compounds read low; activity change, % at 57.5 µM; 360,000 compounds, 4.7% hits; AID 743279, 2014; in the data active = activity change below about -50%; inconclusive = mostly about -30% to -49%
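Secreted IL-1B measured by AlphaLISA bead assay after 16 h compound exposure of THP-1 cells; compounds (final up to 57.5 uM) added 1 h before LPS (250 ng/mL) and ATP (1.25 mM) stimulation; lower signal means less secretion.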
HT1080NT lethal: qHTS for induction of synthetic lethality in tumor cells producing 2HG: qHTS for the HT-1080-NT fibrosarcoma cell line. HT-1080-NT fibrosarcoma viability, CellTiter-Glo ATP luminescence, 48 h. AID 686970, 2013. Potency, µM (titrated, usually from 46.1 µM), for the others: top-dose activity, negative = less viability, usual class: cytotoxic. 360,000 compounds, 1.6% hits;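 also: NT is the 2HG producing partner of a matched IDH1 knockdown line; potency is read from the fitted curve at half-maximal effect; 0% = DMSO-treated cells and -100% = media-only wells without cells; nearly all actives have a fitted effect of over 55% in size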
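Toxicity toward the 2HG-producing NT line was scored as %Activity, normalised to DMSO and no-cell wells, from CellTiter-Glo luminescence after 48 hours' treatment.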
HT1080 IDH1KD tx: qHTS for induction of synthetic lethality in tumor cells producing 2HG: qHTS for the HT-1080-IDH1KD cell line | HT-1080 IDH1 knockdown viability, ATP luminescence, 48 h | Potency, µM (doses to about 46.1 µM), for inactives: top-dose activity, negative = toxicity, usual class: cytotoxic | 360,000 compounds, 2% hits | AID 686971, 2013;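 also: potency is read from the fitted curve at half-maximal effect; 0% = DMSO wells and -100% = cell-free medium wells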
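IDH1KD HT-1080 cells, 750/well, RPMI + 5% FBS; compound pinned after 2 h settling; 48 h, 37 °C; CellTiter-Glo luminescence; % activity normalised to DMSO and no-cell wells; curves fitted, classed by r2 and efficacy.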
DT40 TDP1 CPT: qHTS for Inhibitors of human tyrosyl-DNA phosphodiesterase 1 (TDP1): qHTS in cells in presence of CPT; chicken DT40 Tdp1-/-;hTDP1 cells + 20 nM CPT, ATP luminescence, 48 h; Potency, µM (top dose mostly 46.2 µM), for inactives: at the top dose activity change, negative = growth inhibition, hits mostly inhibitors; 420,000 compounds, 12% hits; AID 686979, 2013; also: potency is read from the fitted curve at half-maximal effect; nearly all actives have a fitted effect of over 55% in size
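Chicken DT40 Tdp1-/- cells complemented with human TDP1, 400 cells/well, exposed to compounds plus 20 nM camptothecin for at least 48 h at 37 C; viability read as ATP content by CellTiter-Glo luminescence.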
* = called active by the depositor; i = inactive; ? = inconclusive; / = no result given; [ ] = remark or other dose. A selection: hits, their analogues and other compounds. The true share with any hit is near 19%. Unless noted, calls follow the shape of the dose curve; as a rule, active = well fitted curve in the direction sought with a large enough effect; inconclusive = small, poorly fitted or top-dose-only effect, or another doubt; inactive = no such curve, though single readings can be large; an effect the other way counts as inactive or inconclusive. Unless noted, % is scaled to controls: 0 for no effect and ±100 for the full control effect.

SMILES | TDP1 cell noCPT | IL1B secr inh | HT1080NT lethal | HT1080 IDH1KD tx | DT40 TDP1 CPT
COc1ccccc1-c1cccc(-c2nc(C(=O)Nc3nccs3)cc3c2[C@@H](CCO)N(C(C)=O)C3)c1 | ? | -7 | ? | ? | ?
CN(C)S(=O)(=O)N1CCC(Oc2cccc(C(=O)NC3CCCCCC3)c2)CC1 | 15µM* | 1 | ? | -15% | 18µM*
O=C(NC(=S)N1CCOCC1)c1ccccc1Cl | 18% | -2 | 21% | 18% | -10%
CC(=O)c1c(C)[nH]c(C(=O)CSc2nnc(-c3cccs3)n2Cc2ccccc2)c1C | ? | -17 | 1% | -28% | ?
CC(C)CN1CC[C@@]2(CCCN(C(=O)c3cccc(F)c3)C2)C1 | -2% | / | / | / | 5%
CCOC(=O)C(=Cc1c[nH]c2ccc(S(=O)(=O)N(C)C)cc12)C(=O)OCC | 16µM* | -101* | -24% | ? | ?
Cc1ccc(NC(=O)c2cnc(SCC(=O)N3CCOCC3)n(C)c2=O)cc1 | -23% | / | / | / | -11%
Cc1nc2c(C#N)cnn2c2c1CCN2CC1CCCO1 (stereo unspecified) | 10% | -7 | 2% | -4% | -29%
Cc1ccccc1Cn1c(SCc2ccc(C(=O)NC(C)c3ccccc3)cc2)nc2ccncc21 (stereo unspecified) | 16µM* | / | / | / | 9.2µM*
COc1ccc(N(C(=O)c2ccncc2)S(=O)(=O)c2cccc([N+](=O)[O-])c2)cc1 | -12% | 4 | -12% | -7% | -16%
COc1ccc(CC(N)c2csc(NC(=O)c3cccc(OC(F)(F)F)c3)n2)cc1 (stereo unspecified) | 12µM* | -60* | 21µM* | 21µM* | 15µM*
Oc1ccccc1-c1cc(C(F)(F)C(F)F)[nH]n1 | ? | -5 | ? | -3%[9.24 µM] | ?
Clc1ccc(C=Cc2ccccn2)c(Cl)c1 | -22% | 18 | -12% | -11% | ?
O=C(COc1ccccc1F)Nc1ccc2[nH]c(=O)[nH]c2c1 | -27% | 0 | 10% | 1% | -27%
CCOC(=O)N1CCN(C(=O)c2ccc3c(=O)n(CCC4=CCCCC4)c(=O)[nH]c3c2)CC1 | 18µM* | ? | -1% | -4% | 16µM*
Cc1ccnc(NC(=O)c2ccc3c(c2)C(=O)N(CCC(C)C)C3=O)c1 | -13% | -7 | -2% | -10% | -24%
c1c2c(cc3sc(N4CCOCC4)nc13)OCCO2 | 18µM* | -13 | -25% | ? | ?
O=C(c1cc2nc(-c3ccco3)cc(C(F)(F)F)n2n1)N1CCN(c2ccccn2)CC1 | 13µM* | -11 | -7% | 3% | 26µM*
COc1ccc(CC(N)c2csc(NC(=O)c3ccccc3OC)n2)cc1 (stereo unspecified) | -25% | -7 | ? | -29% | ?
CC(C)CCn1c(SCc2ccc(F)cc2Cl)nc2ccsc2c1=O | -6% | / | / | / | 5%
CCN(C(=O)Cn1nc(Cc2cccnc2)c2ccccc2c1=O)c1cc(C)ccc1C | 23µM* | / | / | / | 23µM*
CC(c1ccc2ccccc2c1)c1ccccc1C(=O)O (stereo unspecified) | -12% | 35 | -1% | 3% | 1%
COc1ccccc1-c1cc(Nc2ccc(F)cc2)ncn1 | 23µM* | / | / | / | ?
CCCc1nc2c3ccccc3ccn2c1Cc1ccc(C)cc1 | ? | 58 | ? | ? | 21µM*
COc1ccc(CCNC(=O)CCCn2c(=O)c3ccccc3n(Cc3ccccc3)c2=O)cc1OC | 16µM* | / | / | / | ?
SMILES | TDP1 cell noCPT | IL1B secr inh | HT1080NT lethal | HT1080 IDH1KD tx | DT40 TDP1 CPT
COc1cc2cc(C(=O)NCCc3c[nH]c4ccccc34)c(N)nc2cc1OC | 16µM* | ? | ? | ? | ?
COCc1[nH]nc2c1C(c1ccc(OC)cc1)C(C#N)=C(N)O2 (stereo unspecified) | -18% | -13 | 2% | 0% | ?
O=C(Oc1ccccc1)N1CCC2(CC1)CN(c1ccncc1)C2 | 10µM* | / | / | / | 13µM*
COCCn1c(=S)[nH]c2cc(C(=O)NC3CCCC(C)C3C)ccc2c1=O (stereo unspecified) | ? | 2 | -7% | -2% | -24%
O=C(NC1CCCC1)C(c1ccc(F)cc1)N(Cc1ccccc1Cl)C(=O)CCl (stereo unspecified) | 3.3µM* | -91* | ? | ? | 5.8µM*
O=C(c1cnccn1)N1CCC2(CCCN(Cc3ccncc3)C2)CC1 | -1% | / | / | / | 11%
O=C1C(Cl)=C(N2CCCCCC2)C(=O)N1c1ccc(Cl)cc1 | ? | 23 | 2% | -3% | -7%
CCN1CCN(CC#CCOc2ccccc2OC)CC1 | -13% | -7 | 11% | 22% | 1%
CN(C)S(=O)(=O)c1ccc(N2CCN(S(=O)(=O)c3ccc(F)cc3)CC2)c(Cl)c1 | 18µM* | -25 | 10µM* | 7.1µM* | 18µM*
COc1ccc(Br)cc1CN(C)C(=O)CNC(=O)c1ccc2ccccc2c1 | ? | -75* | -23% | -19% | -23%
O=C(CSc1ncnc2c1cnn2-c1ccccc1)Nc1ccc2c(c1)OCO2 | -49% | -5 | -3% | 0% | -58%
CCOc1ccc(C2=CC(c3cc(Br)ccc3F)n3ncnc3N2)cc1Cl (stereo unspecified) | 18µM* | / | / | / | 15µM*
COc1ccc(C=CC(=O)c2ccc(OC)c(OC)c2O)cc1OC | ? | ? | ? | 26µM* | ?
CCn1c(-c2ccccc2F)nc2cc(C(=O)NCc3ccc(C)o3)cc(NC(C)=O)c21 | 2% | / | / | / | -10%
CCc1ccc2nc3nc(C)cc(C)c3c(N)c2c1 | 11µM* | -104* | ? | 13µM* | ?
Cc1cc(C)n2nc(SCC(=O)N3CCC(C)CC3)nc2n1 | 2% | 20 | -2% | 1% | 12%
CN(CC(=O)Nc1ccc(Cl)c(C(F)(F)F)c1)C(=O)C1CSC2(C)CCC(=O)N12 (stereo unspecified) | 18µM* | -3 | 3% | -11% | ?
CCCCn1nnnc1SCC(=O)N1CCOCC1 | -7% | 23 | 14% | 18% | -7%
O=C(NCCN1C(=O)S/C(=C\c2ccc(OC(F)F)cc2)C1=O)[C@@H]1CCCN1C(=O)c1cccs1 | ? | ? | 13% | 5% | ?
COc1cccc(OC)c1OCCCCCCN1CCN(C)CC1 | -9% | 5 | 14% | 5% | -5%
